From PubChem BioAssay (NCI) come the findings set out here.

Compounds without any hit were thinned out: in the full panel of roughly 83,000, 20% have a hit.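 Cell lines were cultured in 96-well plates, exposed to a single compound concentration, and assessed for percent growth 48 hours later.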 A number with no mark means an inactive call. Activity calls are given as the source filed them. Rule for the calls: active = growth percent below 10; inactive = the rest.

Assay in all cases: NCI-60 one-dose screen, 48 h (100 = growth as untreated, 0 = no growth, -100 = all killed)
What all share (conditions): 10 µM unless noted

The subject of assay [1] is NCI-H23 lung.
Assay [2] relates to NCI-H226 lung.
In assay [3] the test system is NCI-H322M lung.
Assay [4] deals with HOP-62 NSCLC.
Assay [5] concerns NCI-H460 lung.
In assay [6] the test system is NCI-H522 lung.
For assay [7], the system named is A549/ATCC NSCLC.
Assay [8] deals with 786-0 renal.
In assay [9] the test system is COLO 205 colon.
Assay [10] has as its system DU-145 prostate.
The subject of assay [11] is K-562 leukemia.
For assay [12], the system named is MALME-3M melanoma.
Assay [13] deals with MDA-MB-231 breast.
The subject of assay [14] is RXF 393 renal.
Assay [15] deals with SF-268 CNS.
Assay [16] concerns SF-295 CNS.
The test system of assay [17] is SF-539 CNS.
Assay [18] has as its system UACC-257 melanoma.
For assay [19], the system named is M14 melanoma.

Consider `COc1cnc2c(c1)C(=O)c1c-2n(CCCN2CCCC2)c(=O)c2cc(Cl)ccc12`, for which the growth is 32.5% in [1]; 6.56% (active) in assay [2]; 46.6% in [3]; 16.2% in [4]; -12.9% (active) in [5]; 4.02% (active) in assay [6]. The growth is 25.3% in [7]; -73.1% (active) in [8]; 10.4% in [9]; 36% in [10]; -72% (active) in [11]; 70.3% in assay [12]. Further, the growth in assay [13] was 62.4%; in assay [14], 30%; in assay [15], 39.2%; in assay [16], 23%; in [17], 4.9% (active); in [18], 63.6%. Also, the growth in [19] was 37.3%.

With `CN1C(=O)N(C)C2C1NN=c1s/c(=C\c3ccsc3)c(=O)n12` (configuration not stated), the growth in assay [1] was 59.4%; in assay [2] it was 46.1%; in [3], 65.1%; in [4], 46.8%; in [5], 18.2%; in assay [6], 26.4%. The growth in assay [7] was 42.2%; in assay [8], 47.6%; in [9], 41.1%; in [10], 74.9%; in assay [11], 13.5%; in assay [12], 54.3%. Also, the growth was 66.8% in assay [13]; 51.6% in [14]; 64.4% in assay [15]; 25% in assay [16]; 40.2% in assay [17]; 60.9% in [18]. In addition, the growth in assay [19] was 22.7%.

Take `CC1(C)OC2OC3C(CN)OC(c4ccccc4)OC3C2O1` (configuration not stated): the growth in [1] was 99.5%; in assay [2] it was 107%; in assay [3], 125%; in [4], 93.9%; in [5] it was 124%; in assay [6], 99%. Further, the growth is 107% in assay [7]; 104% in assay [8]; 103% in assay [9]; 108% in assay [10]; 104% in [11]; 120% in [12]. The growth was 101% in [13]; 122% in [14]; 93.2% in [15]; 123% in assay [16]; 106% in [17]; 105% in assay [18]. Besides, in assay [19], the growth is 120%.

For the compound `CCN1C(=O)/C(=C/N2N=C(c3ccc(Cl)cc3)CC2c2ccc(OC)cc2)SC1=S` (configuration not stated), the growth in assay [1] is 98.3%; in assay [2], 93%; in assay [3], 89%; in assay [4], 96%; in assay [5], 99.7%; in [6], 70.4%. The growth in assay [7] was 74.3%; in assay [8], 76.4%; in assay [9], 99.7%; in assay [10] it was 108%; in [11], 77.8%; in assay [12] it was 108%. Also, the growth is 87.2% in assay [13]; 91.9% in [14]; 95.2% in [15]; 89.6% in assay [16]; 88% in [17]; 89.3% in assay [18]. Also, in assay [19], the growth is 92.3%.

Take `Cc1c(C(=O)Nc2ccccc2F)sc2c(=O)[nH]cnc12`: the growth in assay [1] was 94%; in assay [2] it was 102%; in assay [3] it was 94.1%; in assay [4], 96.1%; in assay [5], 51.6%; in assay [6], 66.6%. Besides, the growth in assay [7] was 88.3%; in assay [8], 98.4%; in assay [9], 97.8%; in assay [10], 112%; in assay [11], 47.4%; in [12], 88.3%. In addition, the growth in assay [13] was 86.2%; in [14], 107%; in assay [15], 106%; in [16], 85.4%; in [17], 109%; in [18], 88.7%. The growth in [19] was 75.1%.

Consider `O=C(CC(=O)c1cccc(Cl)c1)c1cccc(Cl)c1`, for which the growth is 28.4% in assay [1]; 41.5% in assay [2]; 47.9% in assay [3]; 22.1% in [4]; 21.6% in assay [5]; 38.5% in assay [6]. In addition, the growth is 57.7% in [7]; 43% in assay [8]; 46.9% in assay [9]; 42.6% in [10]; 20.8% in assay [11]; 64.5% in assay [12]. In addition, the growth in [13] was 45.2%; in assay [14], 61.9%; in assay [15] it was 51.4%; in assay [16] it was 26.8%; in assay [17] it was 41.4%; in assay [18], 52.7%. The growth in assay [19] is 37.3%.

Turning to `Cc1ccc(NC(=O)c2sc3nc4c(cc3c2N)C(=O)CCC4)cc1Cl`, the growth in assay [1] was 100%; in assay [2], 102%; in [3], 109%; in assay [4], 110%; in assay [5], 106%; in assay [6] it was 96.1%. For the same compound, the growth is 101% in assay [7]; 104% in assay [8]; 128% in [9]; 109% in assay [10]; 93% in assay [11]; 112% in [12]. Also, the growth in assay [13] was 113%; in [14], 117%; in assay [15], 115%; in assay [16], 80%; in assay [17], 102%; in assay [18], 95.1%. In addition, the growth in [19] was 122%.

For `NS(=O)(=O)c1ccc(CCn2c(SCC(=O)N/N=C/c3cc4ccccc4[nH]3)nc3ccccc3c2=O)cc1`, the growth in assay [1] is 58.8%; in [2], 76.6%; in assay [3], 83.7%; in assay [4] it was 68.7%; in assay [5], 30.4%; in assay [6] it was 19.5%. Moreover, the growth was 84.3% in assay [7]; 78.9% in assay [8]; 74.4% in assay [9]; 64.8% in assay [10]; 27.5% in assay [11]; 38.8% in assay [12]. Further, the growth is 61.7% in assay [13]; 91% in [14]; 89.2% in assay [15]; 90.9% in [16]; 82.8% in assay [17]; 82.6% in [18]. Further, the growth in [19] was 74%.
